# In PubChem BioAssay AID504651 (National Center for Advancing Translational Sciences (NCATS), 2011):
# Hit rate of the full screen: of about 360,000 compounds, about 130 (0.036%) were called active. Rule as the data show it: active = potentiation above about 30%; inactive = the rest. Shown is part of a subset that was picked to be rich in actives.
# Molecular target: D(1A) dopamine receptor (Homo sapiens) (UniProt P21728)
# Experiment: Potentiators of Human D1 Dopamine Receptor: qHTS; also: 0% is about no effect
# Details: HEK293 TREx D1 cells, calcium flux, dopamine EC20 potentiation; at 10 µM; active compounds read high
# Excerpt: Dopamine receptors (DARs) are involved in the etiology and/or therapy of a number of neuropsychiatric and endocrine disorders. For instance, all receptor-based antiparkinsonian drugs work via stimulating the D1 DAR subtype whereas all FDA-approved antipsychotic agents are antagonists of this receptor. […] There are three different types of allosteric modulators that we are seeking, two of which will stimulate or augment receptor signaling, allosteric agonists and potentiators, while the third, allosteric antagonists, will attenuate receptor signaling. The present primary screening assay measures compound potentiation of an EC20 dopamine response by tracking calcium flux in a […], inducible Hek293 Trex D1 cell line.
# NIH Chemical Genomics Center [NCGC]
# NIH Molecular Libraries Probe Centers Network [MLPCN]
# Assay Submitter (PI): David Sibley
# Freshly passaged cells are plated in 1536 well black, clear bottom plates at a density of 4000 cells/well in 3 ul of complete media containing 1x tetracycline inducer. After an overnight incubation at 30 C in 5% CO2, cells are loaded with 2 ul of the no wash Calcium Assay Kit (ABD Bioquest) and incubated at room temperature for 30 to 90 minutes. A 10 cycle (1 second/cycle) baseline measurement is taken and then the FDSS online 1536 pintool delivers 23 nl of compound library (as well as dopamine controls) to the plate. The plate is measured for kinetically at 1 cycle/sec for 180 seconds and is considered to be the agonist portion of the assay (eg, compounds which activate a positive calcium response during this portion are flagged as potential agonists). Following the 180 second read, 1 ul of an EC20 of dopamine is delivered by an onboard pipette head. Measurements are taken kinetically for an additional 180 seconds.
# Chain of D(1A) dopamine receptor (Homo sapiens) (P21728 whole entry, looked up): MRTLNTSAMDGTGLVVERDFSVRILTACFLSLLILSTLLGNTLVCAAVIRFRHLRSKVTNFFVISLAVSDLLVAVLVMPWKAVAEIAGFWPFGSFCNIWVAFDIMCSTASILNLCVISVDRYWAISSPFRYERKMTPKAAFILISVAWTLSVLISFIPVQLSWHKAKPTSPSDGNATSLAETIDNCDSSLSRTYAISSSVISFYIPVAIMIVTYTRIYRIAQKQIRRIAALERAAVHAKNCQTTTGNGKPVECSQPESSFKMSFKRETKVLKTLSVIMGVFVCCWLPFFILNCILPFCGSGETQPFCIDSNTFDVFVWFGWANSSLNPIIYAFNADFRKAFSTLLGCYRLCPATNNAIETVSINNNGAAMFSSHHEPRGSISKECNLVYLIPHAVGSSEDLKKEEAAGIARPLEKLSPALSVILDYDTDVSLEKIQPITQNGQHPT
row,Compound,potentiation
1,CN(C)c1ccc(C(=O)NCC(=O)OC(C(=O)Nc2cc(C(F)(F)F)ccc2Cl)c2ccccc2)cc1 (stereo not given),-1.25% (inactive)
2,CC(C)Cn1c(=O)c2ccccc2n2c(CCC(=O)N3CCN(c4cccc(Cl)c4)CC3)nnc12,-1.35% (inactive)
3,N#Cc1nc(Nc2cc(F)cc(Cl)c2)nc(NC2CCCC2)n1,-0.2% (inactive)
4,CCOC(=O)C1CCCN(C(=O)c2ccc3c(c2)sc2nc(-c4ccc(CC)cc4)cn23)C1 (stereo not given),-1.95% (inactive)
5,CCOC(=O)Cn1c(=O)n(-c2ccccc2OC)c2nc(-c3cccc(F)c3)nc(C(N)=O)c21,-1.3% (inactive)
6,Cc1c(-c2nc(-c3ccc4c(c3)OCO4)no2)nnn1-c1ccc(Br)cc1F,-2.8% (inactive)
7,CN=C1S/C(=C\c2ccc(Sc3ccc(Cl)cc3)o2)C(=O)N1C,5.08% (inactive)
8,COc1ccc(OCCCn2c(C3CC(=O)N(c4ccc(F)cc4)C3)nc3ccccc32)cc1 (stereo not given),-2% (inactive)
9,CCOc1ccc(S(=O)(=O)c2cn(Cc3ccc(OC)cc3)c3ccc(F)cc3c2=O)cc1,-1.95% (inactive)
10,COc1ccc(CCNS(=O)(=O)c2cc(-c3cc(C)no3)ccc2C)cc1OC,-4.9% (inactive)
11,COc1ccc2[nH]c3c(c2c1)CCN(C(=O)CCC1CCCC1)C3c1ccc(F)cc1 (stereo not given),-2.5% (inactive)
12,Cc1ccccc1OCCC(=O)OCC(=O)NC(C)c1ccccc1 (stereo not given),-0.3% (inactive)
13,COc1ccc(Cl)cc1NC(=O)Cn1c(=O)c2ccccc2n2nncc12,1.65% (inactive)
14,CCOc1ccc(N2CC(C)Cn3c2nc2c3c(=O)n(Cc3c(F)cccc3Cl)c(=O)n2C)cc1 (stereo not given),1.1% (inactive)
15,COc1ccc2c(Sc3ccc(C)cc3)c(C(=O)NC(C)c3ccccc3)[nH]c2c1 (stereo not given),-3.25% (inactive)
16,Cc1ccc(O)c(NC(=O)CCS(=O)(=O)c2nc(-c3ccc4c(c3)OCO4)cc(C(F)(F)F)n2)c1,-1.35% (inactive)
17,COc1ccc(N2CCN(C(=O)[C@@H](NC(=O)c3cc(OC)cc(OC)c3)C(C)C)CC2)cc1,-4.25% (inactive)
18,O=S(=O)(c1ccccc1)c1nc(-c2ccc(Cl)cc2Cl)oc1N1CCCCC1,-2.95% (inactive)
19,O=C(Nc1nc2c(s1)CCCC2)c1ccccc1F,0.5% (inactive)
20,CCOc1cc(C2c3c(-c4ccc(Br)cc4)n[nH]c3C(=O)N2c2ccc(Cl)cc2)ccc1O (stereo not given),1.25% (inactive)
21,Cc1ccsc1CN(C(=O)c1oc2ccc(Br)cc2c1C)C1CCS(=O)(=O)C1 (stereo not given),0.7% (inactive)
22,COc1ccc(OC)c(NC(=O)CSc2nc3ccccc3nc2N2CCCCC2)c1,-3.85% (inactive)

row,Compound,potentiation
1,O=C(NCCc1ccccc1)c1ccc2c(c1)N(Cc1ccc(F)cc1)C(=O)c1ccccc1S2(=O)=O,2.25% (inactive)
2,O=S(=O)(c1ccc2nc(NCc3ccccc3Cl)ccc2c1)N1CCCCC1,-5.55% (inactive)
3,O=C(CS(=O)(=O)c1cccc2nsnc12)N1CCN(c2cccc(Cl)c2)CC1,0.15% (inactive)
4,CCc1nn(CC(=O)NCC(C)c2ccccc2)c(=O)c2cc3occc3n12 (stereo not given),-5.55% (inactive)
5,COc1cc(CN(CC2CCCO2)C(=O)c2ccccc2F)cc(OC)c1OC (stereo not given),5% (inactive)
6,Cc1cc2c(s1)c1cnn(Cc3c(F)cccc3Cl)c(=O)c1n2C,-3.2% (inactive)
7,O=C(CSc1nccn1Cc1ccc(Cl)cc1)NCc1ccccc1,0.3% (inactive)
8,CC(C)(C)OC(=O)N1CCC(c2c(C(=O)N3CCc4ccccc4C3)cnn2-c2ccc(F)cc2)CC1,-4.3% (inactive)
9,Cc1ccc(C)c(Cn2c(=O)n(CCC(=O)NCc3ccc4c(c3)OCO4)c(=O)c3sccc32)c1,0.75% (inactive)
10,Cc1ccc(Cl)cc1N1CCN(C(=O)CN2C(=O)COc3ccc(S(=O)(=O)N4CCOCC4)cc32)CC1,4.75% (inactive)
11,O=C(CCS(=O)(=O)c1ccccc1)N(Cc1cccnc1)c1nc2c(F)cccc2s1,-1.7% (inactive)
12,CCCCN(CC)CCCNC(=O)Cn1ncc2c([nH]c3ccc(C)cc32)c1=O,1.4% (inactive)
13,CCC(=O)N1CCc2cc(CNS(=O)(=O)c3ccc(Br)s3)ccc21,-0.5% (inactive)
14,COc1ccc(C2C3=C(CCCC3=O)N(CC(=O)O)C3=C2C(=O)CCC3)cc1,1% (inactive)
15,COc1ccccc1CNCc1ccc(C(=O)O)s1,-0.25% (inactive)
16,COc1ccc(OC)c(-c2nc(C(N)=O)c3c(n2)n(-c2ccc4c(c2)OCO4)c(=O)n3C)c1,0.75% (inactive)
17,CC(C)S(=O)(=O)c1oc(-c2ccc(F)cc2)nc1S(=O)(=O)c1ccc(F)cc1,3.35% (inactive)
18,CC(NC(=O)c1cc(Sc2ccc(F)cc2F)nc2ccccc12)c1ccccc1 (stereo not given),-2.8% (inactive)
19,Cc1ccc(S(=O)(=O)NC(N)=NCCC[C@@H](NC(=O)CNC(=O)c2ccccc2)C(=O)Nc2cc(C(F)(F)F)ccc2Cl)cc1,5.3% (inactive)
20,CCOc1cccc(CNC(=O)c2ccc(N3CCCC3)c(NC(=O)Nc3ccccc3CC)c2)c1,-0.4% (inactive)
21,Cc1ccc(NC(=O)c2ccc(CN3CC(=O)N4CCCCC4C3=O)cc2)c(Cl)c1 (stereo not given),1.5% (inactive)
22,O=c1c(NCc2cccs2)nccn1-c1ccccc1,0.1% (inactive)

row,Compound,potentiation
1,Cc1ccc(OCC(=O)Nc2ccccc2C(=O)NC2CC2)cc1,-0.15% (inactive)
2,CCc1cc2c(cc3c(=O)n(CC(=O)N4CCN(c5cc(Cl)ccc5C)CC4)ncn32)s1,-2.7% (inactive)
3,CC(C)c1ccc(NC(=O)Cn2nnc(C(=O)NCCc3ccccc3)c2N)cc1,-1.7% (inactive)
4,COc1ccc(S(=O)(=O)Nc2cccc3cccnc23)c(N)c1,-3.75% (inactive)
5,CCN1CCN(CCCNC(=O)c2cnn(-c3ccc(C)cc3C)c2C2CCN(C(=O)OC(C)(C)C)CC2)CC1,-2.55% (inactive)
6,N#Cc1nc(Nc2cccc(Cl)c2)nc(NC2CCCC2)n1,-2.6% (inactive)
7,CCCOc1ccc(NC(=O)CC2C(=O)N(c3ccccc3)C(=O)N2Cc2ccco2)cc1 (stereo not given),-2.9% (inactive)
8,Cc1cc(C)c(NC(=O)CSc2nc3nccnc3c(=O)n2CCc2c[nH]c3ccccc23)c(C)c1,-2.8% (inactive)
9,COc1ccccc1-c1cc(C(F)(F)F)nc(S(=O)(=O)CCCC(=O)Nc2ccc(F)cc2F)n1,-0.1% (inactive)
10,Cc1cc(NS(=O)(=O)c2ccc3oc(=O)c4ncn(C)c4c3c2)ccc1Br,-5.95% (inactive)
11,Cc1ccc(S(=O)(=O)N2CCc3cc(C(=O)Nc4ccc(Cl)cc4C)ccc32)cc1,-2.8% (inactive)
12,CCOc1ccc(C2C3=C(CCCC3=O)N(CC(=O)O)C3=C2C(=O)CCC3)cc1,36% (active)
13,Cc1ccc(Cn2c(C)c3cnn(CC(=O)NCc4ccccc4)c(=O)c3c2C)cc1,-1.5% (inactive)
14,Cc1nc(SCC(=O)N2CCN(c3ccccc3)CC2)[nH]c(=O)c1C,5.55% (inactive)
15,CCOc1ccc(C2C(C#N)=C(N)N(N(C)C)C3=C2C(=O)CCC3)cc1 (stereo not given),-0.15% (inactive)
16,O=C1C(F)N([S+](=O)([O-])c2ccc3c(c2)OCCO3)CCN1[S+](=O)([O-])c1c(F)cccc1F (stereo not given),5.45% (inactive)
17,O=S(=O)(c1ccc2c(c1)OCCCO2)N1CCN(S(=O)(=O)c2c(F)cccc2F)CC1,-3.35% (inactive)
18,O=[S+]([O-])(c1ccc(OC(F)(F)F)cc1)N1CCN([S+](=O)([O-])c2ccc3c(c2)OCCO3)CC1,5.85% (inactive)
19,CCN1CCN(c2cc(C)c3cc(NC(=O)c4cc(Cl)ccc4OC)ccc3n2)CC1,-1.15% (inactive)
20,COc1ccc(-n2ccn(CC(=O)Nc3ccc(C)c(C)c3)c(=O)c2=O)cc1OC,-0.8% (inactive)
21,CCOc1ccc(N(Cc2ccccc2)C(=O)c2nc(S(C)(=O)=O)ncc2Cl)cc1,-0.05% (inactive)
22,CN1CCN(c2ccccc2NC(=O)COc2ccc(C3CCCCC3)cc2)CC1,37.7% (active)

row,Compound,potentiation
1,CC(C)c1ccc(C2CC(=O)N3CN(C4CCCCC4)CSC3=C2C#N)cc1 (stereo not given),9.05% (inactive)
2,COc1ccc(C2=NC(c3ccncc3)=Nc3ccc(Br)cc3N2)cc1,3.45% (inactive)
3,CCCN1CCN(CCCNC(=O)c2ccc3nc(Cc4ccccc4)oc3c2)CC1,-0.6% (inactive)
4,COc1ccc(-c2nc(Cn3c(=O)cc(C)c4c(C)nn(-c5ccccc5)c43)c(C)o2)c(OC)c1,-4.4% (inactive)
5,Cc1cccc(Cn2c(=O)n(CCC(=O)NCCc3ccc(Cl)cc3)c(=O)c3sccc32)c1,0.55% (inactive)
6,O=C(CNC(=O)c1ccccc1)OC(C(=O)Nc1cc([N+](=O)[O-])ccc1F)c1ccccc1 (stereo not given),5.6% (inactive)
7,CCCC(=O)Nc1cc(C(=O)NCc2ccc(OC)cc2)ccc1S(=O)(=O)c1ccc(Cl)cc1,-6.15% (inactive)
8,O=C(CCSCc1ccccc1F)N1CCN(c2ccc(Cl)cc2)CC1,-0.6% (inactive)
9,Cc1c(C(=O)N2CCCC2)oc2c1-c1nn(CC(=O)NCc3ccc(OC(C)C)cc3)cc1CC2,-0.75% (inactive)
10,Cc1ccc(-c2cc(C(=O)Oc3ccccc3Cl)no2)cc1C,0.6% (inactive)
11,Brc1ccc2c(c1)NC(c1cccnc1)=NC(c1ccccc1)=N2,35.8% (active)
12,CCCS(=O)(=O)c1ncc(Cl)c(C(=O)Nc2scc(-c3ccccc3)c2C(=O)OCC)n1,-3.7% (inactive)
13,COC(=O)c1ccc(C2C(C(=O)Nc3ccccc3)=C(C)Nc3nc4ccccc4n32)cc1 (stereo not given),-1.75% (inactive)
14,Brc1ccc(C2CC(c3ccccc3)=Nc3ccccc3N2)cc1 (stereo not given),-5.6% (inactive)
15,Cc1c(CCNC(=O)c2ccc(C(F)(F)F)cc2)sc2nc(-c3ccc(F)cc3)nn12,-2.3% (inactive)
16,CC1CCC2(CC1)N=C(c1ccccc1)C(=O)N2CC(=O)Nc1ccc(F)c(Cl)c1 (stereo not given),-3.15% (inactive)
17,Oc1ccc(Cl)cc1C1C=C(c2ccc3c(c2)OCO3)NC(c2c(F)cccc2Cl)N1 (stereo not given),-3.2% (inactive)
18,CC(=O)Nc1cccc(NC(=O)CSc2cn(CC(=O)N3CCCC3)c3ccccc23)c1,-2.85% (inactive)
19,CCCCS(=O)(=O)c1oc(-c2cccs2)nc1S(=O)(=O)c1ccccc1,-0.2% (inactive)
